# Experimental data as given in paper PMC8384837, “Expanding the binding specificity for RNA recognition by a PUF domain”.
# Columns and labels:
# Test in all cases: yeast three-hybrid, YBZ-1, SC-Leu-His + 0.5 mM 3-AT, 4 days
# Details in all cases: tags: N-Gal4 AD-HA kept; label: inside an RPR1-promoter hybrid RNA with tandem MS2 sites; ssRNA
# PUM1 PUF domain R5-SRM = PUM1 PUF domain R5-SRM (Homo sapiens, UniProt Q14671 828-1176, C1007S;Q1011M)
# Summary of the method: (§1)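 The interaction score is the logarithmic change in variant frequency from input to selection. It uses log2, with a pseudocount of 1 for absent variants, and frequencies came from PCR-amplified, Illumina-sequenced repeat regions. The libraries were Pumilio-1 PUF domains randomized at the three base-contacting residues per repeat, co-expressed with matching RNA elements in strain YBZ-1 (LexA–MS2 coat fusion, HIS3 reporter). Plating lasted four days on SC-Leu (input) or SC-Leu-His + 0.5 mM 3-AT (selection).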
# PUM1 PUF domain R1-RSE = PUM1 PUF domain R1-RSE (Homo sapiens, UniProt Q14671 828-1176, S863R;R864S;Q867E)
# Summary of the method: as §1
# PUM1 PUF domain R1-YGR = PUM1 PUF domain R1-YGR (Homo sapiens, UniProt Q14671 828-1176, S863Y;R864G;Q867R)
# Summary of the method: as §1
# PUM1 PUF domain R4-GNT = PUM1 PUF domain R4-GNT (Homo sapiens, UniProt Q14671 828-1176, N971G;H972N;Q975T)
# Summary of the method: as §1
# PUM1 PUF domain R4-PYS = PUM1 PUF domain R4-PYS (Homo sapiens, UniProt Q14671 828-1176, N971P;H972Y;Q975S)
# Summary of the method: as §1
# PUM1 PUF domain R4-DFL = PUM1 PUF domain R4-DFL (Homo sapiens, UniProt Q14671 828-1176, N971D;H972F;Q975L)
# Summary of the method: as §1
# PUM1 PUF domain R6-SWG = target: T1, PUM1 PUF domain R6-SWG (Homo sapiens, UniProt Q14671 828-1176, N1043S;Y1044W;Q1047G)
# T1 sequence: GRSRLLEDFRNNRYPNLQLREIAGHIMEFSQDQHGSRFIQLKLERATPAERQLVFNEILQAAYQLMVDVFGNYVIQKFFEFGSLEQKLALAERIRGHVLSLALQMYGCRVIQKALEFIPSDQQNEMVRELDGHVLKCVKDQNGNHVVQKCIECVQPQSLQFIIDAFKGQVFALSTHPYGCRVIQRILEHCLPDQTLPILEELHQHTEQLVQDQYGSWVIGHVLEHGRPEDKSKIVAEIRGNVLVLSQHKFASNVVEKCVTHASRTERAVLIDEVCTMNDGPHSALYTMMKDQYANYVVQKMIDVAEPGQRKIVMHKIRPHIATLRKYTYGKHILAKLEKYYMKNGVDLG
# Summary of the method: as §1
# PUM1 PUF domain R3-VYP = PUM1 PUF domain R3-VYP (Homo sapiens, UniProt Q14671 828-1176, C935V;R936Y;Q939P)
# Summary of the method: as §1
# PUM1 PUF domain R3-LSK = PUM1 PUF domain R3-LSK (Homo sapiens, UniProt Q14671 828-1176, C935L;R936S;Q939K)
# Summary of the method: as §1
# PUM1 PUF domain R3-PHH = PUM1 PUF domain R3-PHH (Homo sapiens, UniProt Q14671 828-1176, C935P;R936H;Q939H)
# Summary of the method: as §1
# PUM1 PUF domain R4-DWI = PUM1 PUF domain R4-DWI (Homo sapiens, UniProt Q14671 828-1176, N971D;H972W;Q975I)
# Summary of the method: as §1
# PUM1 PUF domain R7-DNV = PUM1 PUF domain R7-DNV (Homo sapiens, UniProt Q14671 828-1176, S1079D;E1083V)
# Summary of the method: as §1
# PUM1 PUF domain R7-RSW = PUM1 PUF domain R7-RSW (Homo sapiens, UniProt Q14671 828-1176, S1079R;N1080S;E1083W)
# Summary of the method: as §1
# PUM1 PUF domain R8-GYR = PUM1 PUF domain R8-GYR (Homo sapiens, UniProt Q14671 828-1176, N1122G;Q1126R)
# Summary of the method: as §1
# PUM1 PUF domain R8-RHW = PUM1 PUF domain R8-RHW (Homo sapiens, UniProt Q14671 828-1176, N1122R;Y1123H;Q1126W)
# Summary of the method: as §1
# PUM1 PUF domain R8-KRK = PUM1 PUF domain R8-KRK (Homo sapiens, UniProt Q14671 828-1176, N1122K;Y1123R;Q1126K)
# Summary of the method: as §1
sequence,measurement,setting,value
GGCUAGAACUAGUGGAUCCCCCGGCGCCCGGCGGCUCGAGCCCGGGUAAGUGUGAAUAGUCUGCAUGCCGCCGGGCGCCAUGCCUGCAGGUCGACUCUAGAAAACAUG,binding signal,PUM1 PUF domain R5-SRM,1.99 log2 enrichment (interaction score)
GGCUAGAACUAGUGGAUCCCCCGGCGCCCGGCGGCUCGAGCCCGGGUAAGUGUAAAUCGUCUGCAUGCCGCCGGGCGCCAUGCCUGCAGGUCGACUCUAGAAAACAUG,binding signal,PUM1 PUF domain R1-RSE,2.49 log2 enrichment (interaction score)
same,binding signal,PUM1 PUF domain R1-YGR,5.61 log2 enrichment (interaction score)
GGCUAGAACUAGUGGAUCCCCCGGCGCCCGGCGGCUCGAGCCCGGGUAAGUGUAUAUAGUCUGCAUGCCGCCGGGCGCCAUGCCUGCAGGUCGACUCUAGAAAACAUG,binding signal,PUM1 PUF domain R4-GNT,3.55 log2 enrichment (interaction score)
same,binding signal,PUM1 PUF domain R4-PYS,5.95 log2 enrichment (interaction score)
same,binding signal,PUM1 PUF domain R4-DFL,2.93 log2 enrichment (interaction score)
GGCUAGAACUAGUGGAUCCCCCGGCGCCCGGCGGCUCGAGCCCGGGUAAGUGAAAAUAGUCUGCAUGCCGCCGGGCGCCAUGCCUGCAGGUCGACUCUAGAAAACAUG,binding signal,PUM1 PUF domain R6-SWG,1.35 log2 enrichment (interaction score)
GGCUAGAACUAGUGGAUCCCCCGGCGCCCGGCGGCUCGAGCCCGGGUAAGUGUAAUUAGUCUGCAUGCCGCCGGGCGCCAUGCCUGCAGGUCGACUCUAGAAAACAUG,binding signal,PUM1 PUF domain R3-VYP,2.9 log2 enrichment (interaction score)
same,binding signal,PUM1 PUF domain R3-LSK,5.2 log2 enrichment (interaction score)
same,binding signal,PUM1 PUF domain R3-PHH,2.2 log2 enrichment (interaction score)
GGCUAGAACUAGUGGAUCCCCCGGCGCCCGGCGGCUCGAGCCCGGGUAAGUGUACAUAGUCUGCAUGCCGCCGGGCGCCAUGCCUGCAGGUCGACUCUAGAAAACAUG,binding signal,PUM1 PUF domain R4-DWI,5.64 log2 enrichment (interaction score)
same,binding signal,PUM1 PUF domain R4-GNT,0.59 log2 enrichment (interaction score)
same,binding signal,PUM1 PUF domain R4-PYS,5.7 log2 enrichment (interaction score)
GGCUAGAACUAGUGGAUCCCCCGGCGCCCGGCGGCUCGAGCCCGGGUAAGUUUAAAUAGUCUGCAUGCCGCCGGGCGCCAUGCCUGCAGGUCGACUCUAGAAAACAUG,binding signal,PUM1 PUF domain R7-DNV,3.87 log2 enrichment (interaction score)
same,binding signal,PUM1 PUF domain R7-RSW,2.57 log2 enrichment (interaction score)
GGCUAGAACUAGUGGAUCCCCCGGCGCCCGGCGGCUCGAGCCCGGGUAAGCGUAAAUAGUCUGCAUGCCGCCGGGCGCCAUGCCUGCAGGUCGACUCUAGAAAACAUG,binding signal,PUM1 PUF domain R8-GYR,5.09 log2 enrichment (interaction score)
same,binding signal,PUM1 PUF domain R8-RHW,4.05 log2 enrichment (interaction score)
same,binding signal,PUM1 PUF domain R8-KRK,4.95 log2 enrichment (interaction score)
